Data published in PubChem BioAssay.
A number with no mark means an inactive call. Activity calls are given as the source filed them.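 The calls were made as follows: active = inhibition above 50%; inactive = the rest.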

Test: human hepatoma cell viability loss – ATP luminescence, cytotoxicity control for P. falciparum antimalarial project, primary screen (AID 2303);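 also: 0% = DMSO wells and 100% = digitonin-killed cells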
Conditions: HepG2 viability, 24-48 h, at 10 µM, hits give high values

| Compound | inhibition |
| --- | --- |
| C[C@@H]1CC[C@H](NC(=O)[C@H](CC2CCCC2)NC(=O)N2CCNCC2)C(=O)CN1S(=O)(=O)c1ccccn1 | 5% |
| O=C(Nc1cccc(C(F)(F)F)c1)c1cccc(S(=O)(=O)NCC2CCN(CC3CCCCC3)CC2)c1 | 27% |
| CCc1cn2c3c(cc(C(=O)N[C@@H](Cc4ccccc4)[C@H](O)CNC(C)C)cc13)N(C)S(=O)(=O)C2 | 16% |
| O=C(NCCc1cccc(F)c1)c1ccc(N2CCN(c3ccncc3)CC2)cn1 | 4% |
| CCc1cn2c3c(cc(C(=O)N[C@@H](Cc4ccccc4)[C@H](O)CNC4CC4)cc13)N(CC)S(=O)(=O)CC2 | 13% |
| CC(C)(CNCc1cccc(Oc2ccccc2)c1)c1nc(-c2ccc(Cl)c(O)c2)c(-c2ccnc(N)n2)[nH]1 | 28% |
| O=C(Nc1cccc(CN2CCCN(Cc3ccc(O)cc3)CC2)c1)c1cc2ccccc2s1 | 27% |
| Cc1nc(-c2cccc(Nc3nccc(NCC(O)c4ccccc4C(F)(F)F)n3)c2)cs1 (stereo not given) | 48% |
| O=C(CCc1ccccc1)N[C@H](Cc1c[nH]c2ccccc12)C(=O)N1CCC(NCc2ccc3c(c2)Cc2ccccc2-3)CC1 | 53% (active) |
| Cc1nn(CC(C)C)c2sc(C(=O)N3CCN(S(=O)(=O)c4ccc(C#N)cc4)CC3)cc12 | 14% |
| Cc1cnc(C(=O)Nc2ccc3c(c2)CCCN(Cc2c[nH]c4cnccc24)C3)cn1 | 0% |
| COc1ccc(-n2ccnc2SCC(=O)Nc2cc(C(F)(F)F)ccc2Cl)c(OC)c1 | 0% |
| CCCC(=O)Nc1ccc(OCCN(Cc2ccccc2OC(F)(F)F)c2ccc(C(F)(F)F)c(C#N)c2)cc1 | -11% |
| CC(C)c1cccc(OCC2CCN(c3ncc(C(=O)Nc4ccccc4)cc3Cl)CC2)c1 | 9% |
| CN(C)C(=O)c1cc(CNCc2ccccc2)ccc1-c1cccc(CNCc2ccc(-c3ccccc3)cc2)c1 | 27% |
| O=C(Nc1ccc(C(=O)N(Cc2ccc3c(c2)OCO3)C2CCCC2)cc1)c1cccs1 | 14% |
| CN1CCN(c2cc(NC(=O)Nc3ccc(-c4ccncc4)c(Cl)c3)ccc2Br)CC1 | 23% |
| COc1ccc2nccc([C@@H](O)CN3CCC(NCc4cc5ccccn5n4)CC3)c2c1 | 7% |
| CCCCN1CCN(CC(O)CNC(=O)Nc2ccc(Cl)cc2)CC1 (stereo not given) | 17% |
| CCCC(CNCc1cccc(OCC)c1)CNc1cc(=O)c2ccccc2[nH]1 (stereo not given) | -4% |

| Compound | inhibition |
| --- | --- |
| NS(=O)(=O)c1cccc(-c2ccc3c(=O)[nH]cnc3c2)c1 | 6% |
| Cc1c(Oc2ccc(-n3ccnc3)cc2)ncnc1N1CCC2(CC1)CNCc1ccccc12 | 26% |
| CCOC(=O)N[C@@H]1CN[C@@H](C#Cc2cc3c(Nc4ccc(OCc5cccc(F)c5)c(Cl)c4)ncnc3s2)C1 | 8% |
| Cc1cccc2[nH]c(-c3ccc(-c4cccc(NC(=O)Nc5ccsc5)c4)s3)nc12 | 30% |
| CC(CNc1nc(NCC(c2ccccc2)c2ccccc2)c2[nH]cnc2n1)c1ccccc1 (stereo not given) | 5% |
| c1cc2c3c(cccc3c1)NC(CCCCCCCCC1=Nc3cccc4cccc(c34)N1)=N2 | 14% |
| Clc1ccc(-c2[nH]c3ccccc3c2CN2CCC(N3CCCCC3)CC2)cc1 | 5% |
| N#Cc1ccc2[nH]cc(CN3CCC4(CC3)CN(CCNCc3ccccc3)C(=O)CO4)c2c1 | -3% |
| COc1ccc2cc(C(c3nnnn3CC3CCCO3)N3CCc4ccccc43)c(=O)[nH]c2c1 (stereo not given) | -3% |
| CC1CN(c2ccc(NC(=O)c3cccs3)cc2)CCN1Cc1cccc(F)c1 (stereo not given) | 5% |
| NC1=NC(c2ccccc2)N(c2ccccc2)C(N)=N1 (stereo not given) | 0% |
| Cc1[nH]c2ccccc2c1C1CCN(CCCCNC(=O)c2ccc(-c3ccc(C#N)cc3)cc2)CC1 | 19% |
| Cc1nc2nc(N)nc(N)c2c(C)c1Cc1cccc(C(F)(F)F)c1 | 65% (active) |
| O=C(Nc1ccc2nc(-c3ccccc3)[nH]c2c1)c1cc(-c2ccc3c(c2)OCCO3)n[nH]1 | 58% (active) |
| CC1(C)CN(CCC2CCC(NC(=O)/C=C/c3ccccc3F)CC2)Cc2ccc(C#N)cc21 (stereo not given) | -1% |
| COc1cc(NC(=O)/C=C/c2cc3ccccc3n2C)ccc1OCCN(C(C)C)C(C)C | 16% |
| O=C(Nc1ccc2ccccc2n1)c1ccccc1-c1ccccc1 | 14% |
| COc1cc(NC(=O)c2sc(-c3ccc(Cl)cc3)cc2NC(=O)c2cccc(N(C)C)c2)ccc1OCCN1CCCC1 | 49% |
| COc1cc(NC(=O)/C=C/c2cc(F)cc(F)c2F)cc(OCCN2CCN(CCN3CCOCC3)CC2)c1 | 21% |
| CCOC(=O)c1ccc(NC(=O)N[C@@H](Cc2ccccc2)C(=O)NC2CCN(Cc3ccc(O)c(OC)c3)C2)cc1 (stereo not given in full) | -1% |
